Reference: PubChem BioAssay (NCI)
Compounds without any hit were thinned out: in the full panel of roughly 83,000, 20% have a hit.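 Note: values are percent growth. 100 is the growth of untreated cells, values between 100 and 0 indicate rising inhibition; between -100 and 0 indicates cell death.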 A number with no mark means an inactive call. The source made the active and inactive calls. The calls were made as follows: active = growth percent below 10; inactive = the rest.

What was measured:
Experiment in all cases: NCI-60 one-dose screen, 48 h (100 = growth as untreated, 0 = no growth, -100 = all killed)
Settings in all cases: 10 µM unless noted
[1] = test system: RPMI-8226 leukemia
[2] = test system: OVCAR-8 ovarian
[3] = test system: OVCAR-5 ovarian
[4] = test system: OVCAR-4 ovarian
[5] = test system: SK-OV-3 ovarian
[6] = test system: IGROV1 ovarian
[7] = test system: OVCAR-3 ovarian
[8] = test system: HS 578T breast
[9] = test system: NCI/ADR-RES ovarian
[10] = test system: T-47D breast
[11] = test system: BT-549 breast
[12] = test system: MDA-MB-435 melanoma
[13] = test system: SW-620 colon
[14] = test system: MCF7 breast
[15] = test system: HCT-116 colon
[16] = test system: HCC-2998 colon
[17] = test system: KM12 colon

Structure (SMILES)	growth [1]	growth [2]	growth [3]	growth [4]	growth [5]	growth [6]	growth [7]	growth [8]	growth [9]	growth [10]	growth [11]	growth [12]	growth [13]	growth [14]	growth [15]	growth [16]	growth [17]
Cc1nc2ccccc2n1CC1NC(=O)NC1=O (centres undefined)	106%	96.4%	99.3%	102%	95.9%	104%	105%	102%	107%	103%	107%	99.8%	97.6%	96.2%	106%	115%	102%
CCCCNC(=O)Oc1ccc2c(=O)c3sc4c(=O)c5ccccc5c(=O)c4c3c(=O)c2c1	-41.9% (active)	-20.4% (active)	-73.6% (active)	-95.4% (active)	-93.9% (active)	-25.6% (active)	-69.5% (active)	2.8% (active)	-19.3% (active)	-38.5% (active)	-90.2% (active)	-88.9% (active)	-75.6% (active)	-59.2% (active)	-15.6% (active)	-87.1% (active)	-29.9% (active)
CCN(CC)CCN1C(=O)c2c(c(C)c3c(oc4cc(O)ccc43)c2C)C1=O	-36.3% (active)	-62.6% (active)	-38.5% (active)	-34.4% (active)	108%	91.9%	-88% (active)	87.7%	78%	89.5%	86.7%	72.9%	-50.2% (active)	3.63% (active)	-85% (active)	92%	-80.1% (active)
C[C@]12CC[C@@H]3c4cc(OC(F)F)c(O)cc4CC[C@H]3[C@@H]1CC[C@@H]2OS(N)(=O)=O	26.6%	39.3%	57.5%	67.7%	39.7%	37.1%	-0.18% (active)	32.5%	12.5%	47%	67.7%	0.824% (active)	31.2%	24.2%	29.8%	47.5%	18.9%
COc1ccc2nc(NNC(=O)c3cnccn3)c3cccn3c2c1	0.953% (active)	5.98% (active)	4.68% (active)	-7.44% (active)	-1.5% (active)	-35% (active)	1.47% (active)	43.8%	-13.4% (active)	0.223% (active)	12.7%	13.5%	0.919% (active)	-31.6% (active)	-26.5% (active)	37.4%	4.7% (active)
Cc1nc2ccccc2c(/C=C/c2ccc(Cl)cc2)c1C(=O)/C=C/c1ccc(F)cc1	-25.1% (active)	12.8%	-19.7% (active)	25.8%	61.9%	-5.53% (active)	-19.2% (active)	8.46% (active)	-0.868% (active)	17.7%	13.9%	-21.3% (active)	-19.6% (active)	17.6%	-70.5% (active)	-67.3% (active)	21.2%
Cc1cccc(NC(=O)N/C(N)=N/c2nc(C)c(C)s2)c1	28.8%	58%	82.3%	76%	65.6%	47.5%	39.8%	43.9%	25.3%	40.1%	70.3%	-28.5% (active)	25.7%	27%	33.5%	63.7%	23.4%
Nc1ccc2c(c1)c(N)nn2C(=O)Nc1ccc(Cc2ccccc2)cc1	28.2%	83.5%	67.2%	56.2%	107%	83.4%	70.1%	101%	78%	60.4%	86.4%	68.9%	93.4%	64.3%	52.5%	36.9%	65.3%
COc1ccc(CN2C(=O)C(Cl)=C(Nc3cccc(C(F)(F)F)c3)C2=O)cc1	42.6%	42.5%	55.1%	47.6%	75.8%	36.1%	62%	57%	38.9%	60.8%	26.3%	25.5%	28.8%	29.5%	28.9%	53.2%	70.2%
CCOC(=O)c1c(-c2ccc(Cl)cc2)c(C#N)c(=O)n(-c2ccccc2CC)c1N	69.3%	87.1%	92.6%	98.1%	102%	99.8%	87.8%	102%	91.9%	84.1%	123%	106%	99.9%	90.7%	91.3%	66.4%	79.1%
O=c1[nH]ccc2nc(N3CCC(O)CC3)nc(Nc3ccc(N4CCOCC4)cc3)c12	80.9%	85.5%	42.6%	112%	14.9%	47.3%	101%	45.7%	95.2%	73%	29.7%	40.6%	39.6%	44.2%	22.8%	80.3%	8.57% (active)
O=C(CCc1nnc(CN(c2ccccc2)c2ccccc2)o1)c1nc2ccccc2[nH]1	70.7%	88.3%	108%	82.9%	96.2%	74.6%	95%	92.3%	91.4%	74.4%	84.8%	94.3%	103%	76%	73.6%	90.3%	99.8%
